According to PubChem BioAssay (NCATS):
Inconclusive results are not listed. A call without a number means that no potency is given here. Calls of active or inactive are those of the source. The call rests on the fitted dose curve; in most records, active means well fitted inhibition curve with a large enough effect; inconclusive means small, poorly fitted or top-dose-only effect; inactive means flat fitted curve, though single readings scatter.

The compounds below were run against Glutathione peroxidase 1 (Homo sapiens) (UniProt P07203) (assay: Primary qHTS Assay for Inhibitors of Recombinant Selenoprotein Glutathione Peroxidase 1 (GPX1) (AID 1845191; further: nearly all actives have a fitted effect of over 65% in size)). Conditions: recombinant GPX1, GR-coupled NADPH fluorescence, 15 min; series mostly up to 48.8 µM.
In short: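 GR-coupled readout: NADPH consumption tracked by fluorescence, ex 340/em 450 nm, at t=0 and after 15 min at RT. Final mix 10 nM GPX1, 1 mM GSH, 0.5 mM CHP, 0.5 mM NADPH, 100 nM GR, 0.01% BSA, following 30 min enzyme–compound preincubation.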

Glutathione peroxidase 1 (Homo sapiens), sequence (P07203 whole entry, looked up): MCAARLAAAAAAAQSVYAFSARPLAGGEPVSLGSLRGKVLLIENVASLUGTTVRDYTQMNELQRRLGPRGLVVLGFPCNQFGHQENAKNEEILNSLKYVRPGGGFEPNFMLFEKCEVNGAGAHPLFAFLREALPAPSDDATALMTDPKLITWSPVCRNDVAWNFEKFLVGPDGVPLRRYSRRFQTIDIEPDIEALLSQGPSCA

Structure (SMILES)	Potency	outcome
CCCOc1ccc(CCc2nc3cc(-c4c(C)noc4C)ccc3n2CCN2CCOCC2)cc1	inactive	
CC(C)(O)C1Cc2c(ccc(C(=O)CCc3ccccc3)c2O)O1 (centres undefined)	inactive	
O=C(N[C@H]1CCN(C(=O)c2cc(C(F)(F)F)cc(C(F)(F)F)c2)[C@H](Cc2ccc(Cl)cc2)C1)c1ccnc2ccccc12	inactive	
COc1cccc(CN(C(=O)CC(C)(C)C)[C@H]2C[C@H](C(=O)N3CCNCC3)N(Cc3ccc4c(c3)OCO4)C2)c1	inactive	
CC(C)Oc1ccc(-c2cnc3c(-c4ccnc5ccccc45)cnn3c2)cc1	inactive	
Fc1ccc(N2CCN(CCC3OCCc4ccccc43)CC2)cc1 (centres undefined)	inactive	
O=C(NCC1(N2CCN(c3ccccc3)CC2)CCOCC1)c1cccnc1Sc1ccccc1	inactive	
CC(C)OC(=O)N1CCC(Oc2ncnc3c2cnn3-c2ccc(S(C)(=O)=O)cc2F)CC1	inactive	
O=C(N[C@@H]1CCCc2c1cnn2-c1ccc(F)cc1F)c1ccccn1	inactive	
CN(C)CCn1cc(-c2ccc(F)cc2)c(-n2cccc2)n1	inactive	
CC1(C)CC[C@]2(C(=O)O[C@@H]3O[C@H](CO)[C@@H](O)[C@H](O)[C@H]3O)CC[C@]3(C)C(=CCC4[C@@]5(C)CC[C@H](O[C@@H]6O[C@H](C(=O)O)[C@H](O)[C@H](O)[C@H]6O)C(C)(C)C5CC[C@]43C)[C@@H]2C1 (some centres undefined)	inactive	
C=C1C(=O)O[C@H]2C1CCC(C)=C1C(=O)C=C(C)[C@@]12O (some centres undefined)	inactive	
O=C(Nc1ccc(Cl)cc1)C1CCCN(C(=O)c2cccc(-c3ccco3)c2)C1 (centres undefined)	inactive	
CC1=CC2/C=C(\C)CCC(O)C/C=C/C(=O)OC23C(=O)NC(CC(C)C)C3C1C (centres undefined)	inactive	
Cc1[nH]c2ccccc2c1CCNC(=O)c1cccs1	inactive	
C/C=C(\C)C(=O)OC1C[C@@]2(COC(C)=O)O[C@H]2/C=C\[C@@]2(C)O[C@@H]2[C@H]2OC(=O)C(COC(C)=O)=C12 (some centres undefined)	inactive	
CCC(C)c1ccc(NC(=O)Cn2cnc3c2c(=O)n(C)c(=O)n3C)cc1 (centres undefined)	inactive	
C=C1C(=O)O[C@@H]2/C=C(/C)[C@@H](OC(C)=O)C/C=C(\C)C[C@@H](OC(=O)/C(=C/CO)CO)[C@@H]12	inactive	
CCN(Cc1ccccc1)C(=O)Cn1c(=O)n(C)c2cnc(-c3ccccc3)nc21	inactive	
Cc1cc2sc(NC(=O)Cc3ccccc3)nc2cc1Cl	inactive	
O=C(C1CCCCC1)N(CCN1CCN(c2ccccc2O)CC1)c1ccccn1	inactive	
COc1cc(C#N)ccc1S(=O)(=O)Nc1ccc2c(c1)cc(C)c(=O)n2C	inactive	
COc1cc(N2CCC(O)CC2)ccc1Nc1nc(Nc2ccccc2S(=O)(=O)C(C)C)c2[nH]cnc2n1	inactive	
Cc1nc(NC(=O)N2CCC[C@H]2C(N)=O)sc1-c1ccnc(C(C)(C)C(F)(F)F)c1	inactive	
COc1ccc(Oc2c(Cl)cnn(-c3cc(C)cc(C)c3)c2=O)cc1	inactive	
O=C(c1ccc(OC(F)F)c(C#Cc2ccccn2)c1)N1Cc2cccnc2C1	inactive	
COC(=O)C1=COC(O[C@@H]2O[C@H](CO[C@@H]3O[C@H](COC(=O)/C=C\c4ccc(O)cc4)[C@@H](O)[C@H](O)[C@H]3O)[C@@H](O)[C@H](O)[C@H]2O)C2C(CO)=CCC12 (some centres undefined)	inactive	
C[C@@H]1O[C@@H](O[C@H]2[C@H](OC(=O)[C@]34CCC(C)(C)C[C@H]3C3=CCC5[C@@]6(C)C[C@H](O)[C@H](O[C@@H]7O[C@H](C(=O)O)[C@@H](O)[C@H](O)[C@H]7O)[C@@](C)(CO)C6[C@H](O)C[C@@]5(C)[C@]3(C)C[C@H]4O)O[C@@H](CO)[C@@H]2O)[C@H](O)[C@H](O)[C@H]1O[C@@H]1OC[C@@H](O)[C@H](O[C@H]2OC[C@](O)(CO)[C@H]2O)[C@H]1O (some centres undefined)		inactive [at 9.52 µM]
CCC[C@H](N[C@H]1CCc2cc(F)cc(F)c2C1)C(=O)Nc1cn(C(C)(C)CNCC(C)(C)C)cn1	inactive	
